The nature of experiment [1]: qHTS assay to identify small molecule antagonists of the peroxisome proliferator-activated receptor delta (PPARd) signaling pathway - cell viability counter screen (AID 743213). Further: nearly all actives have a fitted effect of over 50% in size. Further: potency means the concentration at half of the fitted maximal effect. In a few lines: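 CellTiter-Glo was added to PPARd-bla HEK293H wells following 17 h compound treatment in the presence of 300 nM L165041. Luminescence was recorded after 30 min at room temperature.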
On the technique in general: qHTS replaces the single test concentration by a dilution series.

Experiment [2] has as its target Bile acid receptor (Homo sapiens) (UniProt Q96RI1). In words: qHTS assay to identify small molecule agonists of the farnesoid-X-receptor (FXR) signaling pathway (AID 743220; active means well fitted activation curve with a large enough effect in the signal ratio in the repeat runs, not every such curve was filed as active; the % refers to the signal ratio). In a few lines: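 FXR-UAS-bla HEK 293T cells carrying a UAS-driven beta-lactamase reporter were plated for 5 h at 37C/5% CO2, then exposed to DMSO-dissolved Tox21 10K compounds for 16 h at 37C. A LiveBLAzer B/G FRET substrate was loaded for 2 h at room temperature before fluorescence reading.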

Experiment [3] addresses Vitamin D3 receptor (Homo sapiens) (UniProt P11473). Kind of experiment: qHTS assay to identify small molecule agonists of the vitamin D receptor (VDR) signaling pathway (AID 743222; calls by dose curve). Put shortly: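 Tox21 cell reporter format: VDR-bla line, 16 h compound exposure in 5% CO2 at 37C, then fluorescence intensity after 2 h with LiveBLAzer B/G FRET substrate.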
Experiment [4] is described as follows: qHTS assay to identify small molecule antagonists of the vitamin D receptor (VDR) signaling pathway - cell viability counter screen (AID 743225). Further: nearly all actives have a fitted effect of over 50% in size. Further: potency means the concentration at half of the fitted maximal effect. In a few lines: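 Parallel cytotoxicity test: VDR-UAS-bla HEK 293T, 3 nM (final) 1-alpha,25-dihydroxyvitamin D3 with test compound, 16 h, 37C. Endpoint is CellTiter-Glo luminescence in the same wells.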
Experiment [5] is described as follows: qHTS assay to identify small molecule agonists of the NFkB signaling pathway - cell viability counter screen (AID 1159515; calls by dose curve; further: nearly all actives have a fitted effect of over 55% in size; further: potency means the concentration at half of the fitted maximal effect). In a few lines: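 Tox21 library compounds were tested for cytotoxicity against NFkB-bla ME-180 cells during a 5 hr exposure at 37 C. CellTiter-Glo luminescence served as the viability read-out.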
Experiment [6] has as its target Nuclear receptor ROR-gamma (Homo sapiens) (UniProt P51449). In words: qHTS assay to identify small molecule antagonists of the retinoid-related orphan receptor gamma (ROR-gamma) signaling pathway (AID 1159521; further: nearly all actives have a fitted effect of over 50% in size; further: potency means the concentration at half of the fitted maximal effect). Put shortly: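 Decreased RORE-driven luciferase luminescence indicates antagonism. Tet-on RORγ CHO cells received compound, then 1 uM final doxycycline 2 h later; signal read after 16 h incubation.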

The nature of experiment [7]: qHTS assay to identify small molecule agonists of the AP-1 signaling pathway - cell viability counter screen (AID 1159525; calls by dose curve; further: nearly all actives have a fitted effect of over 55% in size; further: potency means the concentration at half of the fitted maximal effect). In a few lines: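 Same-well cytotoxicity counter screen of the Tox21 10K library in ME-180 cells. The readout is ATP-dependent luminescence after 5 h compound treatment. Data are normalised to DMSO and tetra n-octyl ammonium bromide controls.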

Experiment [8] can be described thus: qHTS assay to identify small molecule antagonists of the retinoid-related orphan receptor gamma (ROR-gamma) signaling pathway - cell viability counter screen (AID 1159520). Further: nearly all actives have a fitted effect of over 50% in size. Further: potency means the concentration at half of the fitted maximal effect. Put shortly:
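Tet-on ROR gamma CHO cells were given compounds for 2 hr, then doxycycline hyclate at 1 uM final, and incubated 16 hr at 37 C. Viability was measured as ATP content by CellTiter-Glo luminescence.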

The target of experiment [9] is Peroxisome proliferator-activated receptor delta (Homo sapiens) (UniProt Q03181). Kind of experiment: qHTS assay to identify small molecule agonists of the peroxisome proliferator-activated receptor delta (PPARd) signaling pathway (AID 743212; calls by dose curve; further: potency means the concentration at half of the fitted maximal effect). Put shortly: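 Tox21 library screened in GeneBLAzer PPARd UAS-bla HEK293H cells. After compound treatment at 37 C, a FRET-based beta-lactamase substrate was applied for 2 h and fluorescence recorded.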
Chain of Peroxisome proliferator-activated receptor delta (Homo sapiens) (Q03181 whole entry, looked up): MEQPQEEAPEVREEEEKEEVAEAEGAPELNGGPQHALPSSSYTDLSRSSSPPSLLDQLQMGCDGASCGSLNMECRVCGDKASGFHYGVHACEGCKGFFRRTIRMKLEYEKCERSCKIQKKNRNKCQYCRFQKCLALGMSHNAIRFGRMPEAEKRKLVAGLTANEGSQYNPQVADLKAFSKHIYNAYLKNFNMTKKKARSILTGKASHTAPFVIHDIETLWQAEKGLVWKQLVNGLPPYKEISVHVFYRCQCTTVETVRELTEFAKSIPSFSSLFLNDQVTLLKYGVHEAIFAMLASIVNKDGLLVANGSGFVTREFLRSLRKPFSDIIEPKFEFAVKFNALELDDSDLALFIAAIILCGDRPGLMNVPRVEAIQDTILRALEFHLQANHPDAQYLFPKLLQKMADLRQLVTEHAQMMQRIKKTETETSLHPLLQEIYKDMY

For experiment [10] the target is unchanged. In words: qHTS assay to identify small molecule antagonists of the peroxisome proliferator-activated receptor delta (PPARd) signaling pathway (AID 743215; active means well fitted inhibition curve with a large enough effect in the signal ratio in the repeat runs, not every such curve was filed as active; the % refers to the signal ratio;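 further: cells stimulated with agonist L165041 at 300 nM final during compound exposure; series mostly up to about 62 µM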). Put shortly:
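Here, a reporter line (HEK293H, beta-lactamase under a UAS) measures PPARd signaling. Compounds are tested against agonist L165041 at 300 nM final concentration over 17 h at 37 C, with fluorescence read after substrate.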

In experiment [11] the target is Bile acid receptor (Homo sapiens) (UniProt Q96RI1). In words: qHTS assay to identify small molecule antagonists of the farnesoid-X-receptor (FXR) signaling pathway (AID 743217; active means well fitted inhibition curve with a large enough effect in the signal ratio in the repeat runs, not every such curve was filed as active; the % refers to the signal ratio). In a few lines:
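Test compounds are pin-transferred onto FXR-bla HEK 293T cells, then chenodeoxycholic acid is added at 50 uM final. After 16 h at 37 °C, LiveBLAzer B/G substrate is applied for 2 h at room temperature and fluorescence read.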

Experiment [12] can be described thus: qHTS assay to identify small molecule agonists of the farnesoid-X-receptor (FXR) signaling pathway - cell viability counter screen (AID 743218). Further: nearly all actives have a fitted effect of over 45% in size. Further: potency means the concentration at half of the fitted maximal effect. Put shortly: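 Quantitative HTS counter screen measuring ATP-based viability via CellTiter-Glo luminescence in HEK 293T cells carrying a UAS-driven beta-lactamase reporter, after 16 h compound exposure at 37 C.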
Experiment [13] is described as follows: qHTS assay to identify small molecule antagonists of the farnesoid-X-receptor (FXR) signaling pathway - cell viability counter screen (AID 743221; active means well fitted cell-killing curve with a large enough effect in the repeat runs, not every such curve was filed as active; further: nearly all actives have a fitted effect of over 50% in size; further: potency means the concentration at half of the fitted maximal effect). Put shortly:
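After a 5 h settling period, FXR-bla HEK 293T cells receive compound and chenodeoxycholic acid (50 uM final) and incubate 16 h at 37 C; CellTiter-Glo luminescence, read after 30 min at room temperature, reports cell viability.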

The target in experiment [14] is Vitamin D3 receptor (Homo sapiens) (UniProt P11473). In words: qHTS assay to identify small molecule antagonists of the vitamin D receptor (VDR) signaling pathway (AID 743223; active means well fitted inhibition curve with a large enough effect in the signal ratio in the repeat runs, not every such curve was filed as active; the % refers to the signal ratio). Put shortly:
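Reporter line VDR-bla; stimulus 1alpha,25-(OH)2 vitamin D3, 3 nM final; compound co-addition, 16 h 37C/5% CO2; LiveBLAzer B/G substrate 2 h RT; fluorescence intensity.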

Experiment [15] can be described thus: qHTS assay to identify small molecule agonists of the vitamin D receptor (VDR) signaling pathway - cell viability counter screen (AID 743224). Further: nearly all actives have a fitted effect of over 50% in size. Further: potency means the concentration at half of the fitted maximal effect. Put shortly:
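CellTiter-Glo viability readout on VDR-bla cells, measured after 16 h of compound treatment at 37C in the same wells.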

Experiment [16] is described as follows: qHTS assay to identify small molecule agonists of the AP-1 signaling pathway (AID 1159526; calls by dose curve).
The target in experiment [17] is Retinoic acid receptor RXR-alpha (Homo sapiens) (UniProt P19793). Kind of experiment: qHTS assay to identify small molecule agonists of the RXR signaling pathway (AID 1159527; calls by dose curve; further: nearly all actives have a fitted effect of over 35% in size). Put shortly:
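16 hr incubation of compound-treated RXR-alpha-UAS-bla HEK 293T cells (2% charcoal-stripped FBS, 37 C) preceded a 2 hr room-temperature LiveBLAzer FRET substrate step and blue/green fluorescence measurement.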

Experiment [18] in a line: qHTS assay to identify small molecule agonists of the RXR signaling pathway - cell viability counter screen (AID 1159529). Further: nearly all actives have a fitted effect of over 50% in size. Further: potency means the concentration at half of the fitted maximal effect. Put shortly:
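In this parallel viability measure, GeneBLAzer RXR-alpha HEK 293T cells (2% charcoal-stripped FBS) were given a 5 hr preincubation, treated with compounds 16 hr at 37 C, and read by CellTiter-Glo luminescence.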

Several values for one entry are separate records, joined by “and”; a condition that tells them apart may be missing. Identical values can stand only once. Records with an inconclusive call do not appear. Some compounds were tested as several samples or in several runs, with calls that do not always agree. Activity calls are given as the source filed them. Unless noted, the call rests on the fitted dose curve; in most records, active means well fitted curve in the direction sought with a large enough effect in the repeat runs; inconclusive means weak or mixed curves; inactive means no such curve, though single readings can be large; an effect the other way counts as inactive or inconclusive.

Chain of Vitamin D3 receptor (Homo sapiens) (P11473 whole entry, looked up): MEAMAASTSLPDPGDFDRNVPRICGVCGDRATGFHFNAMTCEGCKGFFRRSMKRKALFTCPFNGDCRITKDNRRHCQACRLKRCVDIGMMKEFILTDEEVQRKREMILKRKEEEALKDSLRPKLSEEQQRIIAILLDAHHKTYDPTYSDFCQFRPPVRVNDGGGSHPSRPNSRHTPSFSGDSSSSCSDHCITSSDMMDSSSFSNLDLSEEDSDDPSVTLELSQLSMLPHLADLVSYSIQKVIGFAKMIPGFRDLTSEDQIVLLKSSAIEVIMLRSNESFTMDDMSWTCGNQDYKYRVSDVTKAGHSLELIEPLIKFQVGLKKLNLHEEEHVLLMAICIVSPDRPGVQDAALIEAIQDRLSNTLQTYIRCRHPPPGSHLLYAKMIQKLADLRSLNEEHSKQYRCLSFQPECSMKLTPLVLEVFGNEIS
Chain of Bile acid receptor (Homo sapiens) (Q96RI1 whole entry, looked up): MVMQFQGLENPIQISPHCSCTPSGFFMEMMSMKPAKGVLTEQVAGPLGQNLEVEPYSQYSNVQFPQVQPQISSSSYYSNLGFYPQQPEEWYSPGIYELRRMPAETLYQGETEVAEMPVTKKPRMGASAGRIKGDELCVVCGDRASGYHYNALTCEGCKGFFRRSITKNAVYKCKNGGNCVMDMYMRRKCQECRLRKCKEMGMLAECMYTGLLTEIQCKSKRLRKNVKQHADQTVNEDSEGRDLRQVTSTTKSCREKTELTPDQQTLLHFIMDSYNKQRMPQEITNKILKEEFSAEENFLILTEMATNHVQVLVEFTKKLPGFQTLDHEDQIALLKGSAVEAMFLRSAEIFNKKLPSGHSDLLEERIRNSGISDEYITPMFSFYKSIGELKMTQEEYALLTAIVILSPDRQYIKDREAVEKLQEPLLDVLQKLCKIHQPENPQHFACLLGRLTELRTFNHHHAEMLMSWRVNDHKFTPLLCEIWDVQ
Chain of Retinoic acid receptor RXR-alpha (Homo sapiens) (P19793 whole entry, looked up): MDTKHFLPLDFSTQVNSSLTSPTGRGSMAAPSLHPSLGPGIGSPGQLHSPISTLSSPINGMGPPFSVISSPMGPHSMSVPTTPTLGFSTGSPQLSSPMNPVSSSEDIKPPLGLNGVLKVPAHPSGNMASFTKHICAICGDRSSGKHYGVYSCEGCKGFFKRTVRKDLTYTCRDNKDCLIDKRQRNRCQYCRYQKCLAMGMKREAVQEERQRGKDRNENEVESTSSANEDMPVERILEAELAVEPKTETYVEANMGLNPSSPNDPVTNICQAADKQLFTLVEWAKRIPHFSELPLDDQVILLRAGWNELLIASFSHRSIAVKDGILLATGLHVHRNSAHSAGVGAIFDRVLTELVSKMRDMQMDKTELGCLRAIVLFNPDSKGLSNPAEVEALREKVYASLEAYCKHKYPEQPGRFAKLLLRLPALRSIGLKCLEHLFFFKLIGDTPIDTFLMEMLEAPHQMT

Take `CCOC(=O)c1nc(C(Cl)(Cl)Cl)n(-c2ccc(Cl)cc2Cl)n1`: the Potency in experiment [1] was 49 µM (active); in experiment [4], 49 µM (active); in [6] it was 21.7 µM (active). The Potency result in experiment [2], in [3], in experiment [5] and in experiment [7] was “inactive” each time.

Take `CC[C@@]1(O)C(=O)OCc2c1cc1n(c2=O)Cc2cc3c(CN(C)C)c(O)ccc3nc2-1`: the Potency entry in [5] and in experiment [7] was “inactive” in each case. Further, in experiment [8], the Potency is 2.11 µM (active).

As for `Clc1ccc2nsnc2c1NC1=NCCN1`, the Potency result in experiment [9], in experiment [1], in experiment [10], in experiment [11], in experiment [12] and in experiment [2] was “inactive” throughout. The Potency entry in experiment [13], in experiment [3], in experiment [14], in [15], in experiment [4] and in [5] was “inactive” each time. The Potency entry in [8], in experiment [7], in experiment [16], in experiment [17] and in experiment [18] was “inactive” each time.

As to `CCCCCCCCCCCCCCCC(=O)OC[C@H](O)[C@H]1OC(=O)C(O)=C1O`, the Potency in [9] was 49 µM (active); in [12] it was 38.9 µM (active); in experiment [15], 34.7 µM (active); in experiment [18] it was 38.9 µM (active). The Potency result in experiment [1], in experiment [10], in experiment [13], in experiment [3], in experiment [4] and in experiment [5] was “inactive” each time. The Potency result in [8] was “inactive”.

Take `CC[C@@]1(O)C(=O)OCc2c1cc1n(c2=O)Cc2c-1nc1ccccc1c2/C=N/OC(C)(C)C`: the Potency was 13.3 µM (active) in [12], 0.944 µM (active) in experiment [8], 15 µM (active) in experiment [6] and 0.848 µM (active) in [18]. Besides, the Potency result in [5] and in experiment [7] was “inactive” each time.

Consider `CNc1ccc(O)cc1`, for which the Potency was 43.6 µM (active) in experiment [1]; 38.8 µM (active) in experiment [15]; 48.9 µM (active) in experiment [5]; 7.68 µM (active) in experiment [8]; 24.5 µM (active) in experiment [7]. For the same compound, the Potency entry in experiment [13] was “inactive”.

In the case of `O=[N+]([O-])c1cc(Cl)c(Cl)c(Cl)c1Cl`, the Potency result in [1], in [2], in experiment [13], in [15], in experiment [4] and in [5] was “inactive” in each case. The Potency entry in experiment [8], in [6], in [7] and in experiment [18] was “inactive” in each case.

For `O=Cc1cc(O)ccc1Br`, the Potency entry in experiment [9], in experiment [1], in [10], in [11], in experiment [12] and in experiment [2] was “inactive” each time. In addition, the Potency result in experiment [13], in [3], in experiment [14], in experiment [15], in [5] and in experiment [6] was “inactive” in each case. In addition, the Potency result in [7], in [16] and in experiment [18] was “inactive” in each case.

Turning to `Oc1ccc(Cl)cc1Sc1cc(Cl)ccc1O`, the Potency in experiment [1] was 24.5 µM (active); in experiment [12], 34.6 µM (active) and 29.8 µM (active); in experiment [13], 48.9 µM (active); in experiment [15], 21.8 µM (active) and 23.7 µM (active); in experiment [4] it was 30.8 µM (active); in experiment [6], 19.3 µM (active) and 13.3 µM (active). The Potency in experiment [7] is 54.8 µM (active) and inactive; in experiment [18], 43.6 µM (active). In addition, the Potency entry in experiment [2], in experiment [3] and in [5] was “inactive” each time.

The values above are taken from PubChem BioAssay (Tox21).
